Our source for the Inhibition values is ChEMBL document CHEMBL4513141, “CO-ADD screening of NIH (USA) - Clinical Collection” (2021).

Results with a measured potency or affinity are listed apart.

In the first test the test system is Klebsiella pneumoniae. Conditions: Concentration 20 uM; ASSAY_TEST Inhibition of Bacterial Growth; detection method Absorption (OD600); MEDIA CAMHB; plate type 384well; NBS; CORNING #3640; time 18 hr.
Regarding `CN1[C@@H]2CC[C@H]1CC(OC(=O)C(CO)c1ccccc1)C2` (stereo partly drawn), the Inhibition is given as 9.61%.

Turning to `Cl.c1ccc2c(CC3=NCCN3)cccc2c1` [NAPHAZOLINE HYDROCHLORIDE], the Inhibition stood at 13.63%.

With `CN1C(=O)CN=C(c2ccccc2)c2cc([N+](=O)[O-])ccc21` [NIMETAZEPAM], the Inhibition stood at 13.4%.

With `C[C@H](CCC(=O)O)[C@H]1CC[C@H]2[C@@H]3C(=O)C[C@@H]4CC(=O)CC[C@]4(C)[C@H]3CC(=O)[C@]12C` [DEHYDROCHOLIC ACID], the Inhibition came out at 5.88%.

On to `CC(C)N(CCC(C(N)=O)(c1ccccc1)c1ccccn1)C(C)C.O=P(O)(O)O` (stereo not drawn) [DISOPYRAMIDE PHOSPHATE], for which the Inhibition was found to be 5.68%.

Regarding `C#C[C@]1(OC(C)=O)CC[C@H]2[C@@H]3CCC4=CC(=O)CC[C@@H]4[C@H]3CC[C@@]21C` [NORETHINDRONE ACETATE], the Inhibition is -0.71%.

With `CC(C(=O)O)c1ccc(-c2ccccc2)c(F)c1` (stereo not drawn) [FLURBIPROFEN], the Inhibition amounted to 4.59%.

Regarding `Cl.O.Oc1ccc2c3c1O[C@H]1c4[nH]c5ccccc5c4C[C@@]4(O)C(C2)N(CC2CC2)CC[C@]314`, the Inhibition is on record as -0.12%.

Regarding `CN(C)CCc1c[nH]c2ccc(Cn3cncn3)cc12.O=C(O)c1ccccc1` [RIZATRIPTAN BENZOATE], the Inhibition turned out to be 7.74%.

As for `CCCN1C[C@H](CSC)C[C@@H]2c3cccc4[nH]cc(c34)C[C@H]21.CS(=O)(=O)O` [PERGOLIDE MESYLATE], the Inhibition was found to be 13.95%.

Take `CCC1(c2ccc(N)cc2)CCC(=O)NC1=O` (stereo not drawn) [AMINOGLUTETHIMIDE]: the Inhibition came out at 3.02%.

As for `Br.CN1[C@@H]2CC(OC(=O)[C@H](CO)c3ccccc3)C[C@H]1[C@@H]1O[C@@H]12.O.O.O` (stereo partly drawn), the Inhibition is on record as 13.1%.

As to `NCCc1ccccn1`, the Inhibition is recorded as 3.21%.

As to `Cl.Oc1ccc2c3c1OC1C(O)CC[C@@]4(O)[C@@H](C2)N(CC2CCC2)CC[C@]314` (stereo partly drawn), the Inhibition was 8.11%.

As for `Br.COc1ccc2c(c1)[C@]13CCCC[C@@H]1[C@H](C2)N(C)CC3.O` [DEXTROMETHORPHAN HYDROBROMIDE], the Inhibition worked out at 8.1%.

As for `COc1cc(CNC(=O)CCCC/C=C\C(C)C)ccc1O` [ZUCAPSAICIN], the Inhibition amounted to 12.92%.

On to `COc1cc2c(cc1OC)[C@@]13CCN4CC5=CCO[C@H]6CC(=O)N2[C@H]1[C@H]6[C@H]5C[C@H]43` [BRUCINE], for which the Inhibition amounted to 6.18%.

Regarding `C[C@]12CCC(=O)C=C1CC[C@@H]1[C@@H]2CC[C@@]2(C)[C@H]1CC[C@]2(C)O` [METHYLTESTOSTERONE], the Inhibition amounted to 12.33%.

Turning to `Fc1ccc([C@@H]2CCNC[C@H]2COc2ccc3c(c2)OCO3)cc1.O=C(O)/C=C\C(=O)O`, the Inhibition is 6.3%.

Consider `CC[C@]1(O)CC[C@H]2[C@@H]3CCC4=CCCC[C@@H]4[C@H]3CC[C@@]21C` [ETHYLESTRENOL], for which the Inhibition amounted to 4.45%.

Consider `NC1=NC(=O)C(c2ccccc2)O1` (stereo not drawn) [PEMOLINE], for which the Inhibition is given as 13.09%.

`C[N+]1(C)CCC(OC(=O)C(O)(c2ccccc2)C2CCCC2)C1.[Br-]` (stereo not drawn) [GLYCOPYRRONIUM BROMIDE]: the Inhibition was 13.34%.

Take `Cl.NCCc1ccc(O)c(O)c1` [DOPAMINE HYDROCHLORIDE]: the Inhibition was determined as 13.84%.

As for `Cl.O=C1CC[C@@]2(O)[C@H]3Cc4ccc(O)c5c4[C@@]2(CCN3CC2CC2)[C@H]1O5` [NALTREXONE HYDROCHLORIDE], the Inhibition is given as 13%.

`CCOC(=O)c1cncn1[C@H](C)c1ccccc1` [ETOMIDATE]: the Inhibition came out at 12.64%.

As for `Cc1c(O)c(=O)ccn1C` [DEFERIPRONE], the Inhibition was found to be 3.55%.

`CCC(COC(=O)c1cc(OC)c(OC)c(OC)c1)(c1ccccc1)N(C)C.O=C(O)/C=C\C(=O)O` (stereo not drawn): the Inhibition was 22.71%.

In the case of `NC(=O)C[S+]([O-])C(c1ccccc1)c1ccccc1` (stereo not drawn) [MODAFINIL], the Inhibition is recorded as 7.6%.

Take `CC(O)(CS(=O)(=O)c1ccc(F)cc1)C(=O)Nc1ccc(C#N)c(C(F)(F)F)c1` (stereo not drawn) [BICALUTAMIDE]: the Inhibition is on record as 7.16%.

For `C[N+]1(C)CCN(c2ccccc2)CC1.[I-]` [DIMETHYLPHENYLPIPERAZINIUM IODIDE], the Inhibition is given as 19.04%.

Regarding `CC(COc1ccccc1)N(CCCl)Cc1ccccc1.Cl` (stereo not drawn) [PHENOXYBENZAMINE HYDROCHLORIDE], the Inhibition is on record as 17.18%.

`CN(C)CCC=C1c2ccccc2CCc2ccccc21.Cl` [AMITRIPTYLINE HYDROCHLORIDE]: the Inhibition was 11.13%.

In the case of `Cl.O.Oc1cc2c(cc1O)[C@H]1c3ccccc3CN[C@@H]1CC2`, the Inhibition stood at 11.23%.

For `CN1[C@@H](CC(=O)c2ccccc2)CCC[C@H]1C[C@H](O)c1ccccc1.Cl` [LOBELINE HYDROCHLORIDE], the Inhibition came to 19.91%.

In a further test the test system is Candida albicans. To be noted: 20 µM.
As for `CN1[C@@H]2CC[C@H]1CC(OC(=O)C(CO)c1ccccc1)C2` (stereo partly drawn), the Inhibition is 0.86%.

In the case of `Cl.c1ccc2c(CC3=NCCN3)cccc2c1` [NAPHAZOLINE HYDROCHLORIDE], the Inhibition was found to be 3.38%.

Take `CN1C(=O)CN=C(c2ccccc2)c2cc([N+](=O)[O-])ccc21` [NIMETAZEPAM]: the Inhibition amounted to 0.89%.

With `C[C@H](CCC(=O)O)[C@H]1CC[C@H]2[C@@H]3C(=O)C[C@@H]4CC(=O)CC[C@]4(C)[C@H]3CC(=O)[C@]12C` [DEHYDROCHOLIC ACID], the Inhibition came out at 3.92%.

For the molecule `CC(C)N(CCC(C(N)=O)(c1ccccc1)c1ccccn1)C(C)C.O=P(O)(O)O` (stereo not drawn) [DISOPYRAMIDE PHOSPHATE], the Inhibition is 3.35%.

Take `C#C[C@]1(OC(C)=O)CC[C@H]2[C@@H]3CCC4=CC(=O)CC[C@@H]4[C@H]3CC[C@@]21C` [NORETHINDRONE ACETATE]: the Inhibition stood at 6.32%.

For the molecule `CC(C(=O)O)c1ccc(-c2ccccc2)c(F)c1` (stereo not drawn) [FLURBIPROFEN], the Inhibition amounted to 8.89%.

For the molecule `Cl.O.Oc1ccc2c3c1O[C@H]1c4[nH]c5ccccc5c4C[C@@]4(O)C(C2)N(CC2CC2)CC[C@]314`, the Inhibition came out at 6.31%.

On to `CN(C)CCc1c[nH]c2ccc(Cn3cncn3)cc12.O=C(O)c1ccccc1` [RIZATRIPTAN BENZOATE], for which the Inhibition amounted to 5.06%.

For `CCCN1C[C@H](CSC)C[C@@H]2c3cccc4[nH]cc(c34)C[C@H]21.CS(=O)(=O)O` [PERGOLIDE MESYLATE], the Inhibition stood at 2.85%.

With `CCC1(c2ccc(N)cc2)CCC(=O)NC1=O` (stereo not drawn) [AMINOGLUTETHIMIDE], the Inhibition came out at 2.63%.

For `Br.CN1[C@@H]2CC(OC(=O)[C@H](CO)c3ccccc3)C[C@H]1[C@@H]1O[C@@H]12.O.O.O` (stereo partly drawn), the Inhibition amounted to 2.39%.

For the molecule `NCCc1ccccn1`, the Inhibition was determined as 3.53%.

As for `Cl.Oc1ccc2c3c1OC1C(O)CC[C@@]4(O)[C@@H](C2)N(CC2CCC2)CC[C@]314` (stereo partly drawn), the Inhibition was determined as 2.98%.

As to `Br.COc1ccc2c(c1)[C@]13CCCC[C@@H]1[C@H](C2)N(C)CC3.O` [DEXTROMETHORPHAN HYDROBROMIDE], the Inhibition amounted to 2.88%.

Regarding `COc1cc(CNC(=O)CCCC/C=C\C(C)C)ccc1O` [ZUCAPSAICIN], the Inhibition amounted to 4.72%.

As for `COc1cc2c(cc1OC)[C@@]13CCN4CC5=CCO[C@H]6CC(=O)N2[C@H]1[C@H]6[C@H]5C[C@H]43` [BRUCINE], the Inhibition was 2.36%.

As for `C[C@]12CCC(=O)C=C1CC[C@@H]1[C@@H]2CC[C@@]2(C)[C@H]1CC[C@]2(C)O` [METHYLTESTOSTERONE], the Inhibition was 4.22%.

For `Fc1ccc([C@@H]2CCNC[C@H]2COc2ccc3c(c2)OCO3)cc1.O=C(O)/C=C\C(=O)O`, the Inhibition came out at 2.04%.

Consider `CC[C@]1(O)CC[C@H]2[C@@H]3CCC4=CCCC[C@@H]4[C@H]3CC[C@@]21C` [ETHYLESTRENOL], for which the Inhibition was 4.07%.

Turning to `NC1=NC(=O)C(c2ccccc2)O1` (stereo not drawn) [PEMOLINE], the Inhibition was determined as 1.75%.

Consider `C[N+]1(C)CCC(OC(=O)C(O)(c2ccccc2)C2CCCC2)C1.[Br-]` (stereo not drawn) [GLYCOPYRRONIUM BROMIDE], for which the Inhibition was determined as 3.65%.

In the case of `Cl.NCCc1ccc(O)c(O)c1` [DOPAMINE HYDROCHLORIDE], the Inhibition was -0.19%.

As for `Cl.O=C1CC[C@@]2(O)[C@H]3Cc4ccc(O)c5c4[C@@]2(CCN3CC2CC2)[C@H]1O5` [NALTREXONE HYDROCHLORIDE], the Inhibition was found to be 3.06%.

For `CCOC(=O)c1cncn1[C@H](C)c1ccccc1` [ETOMIDATE], the Inhibition is 0.03%.

On to `Cc1c(O)c(=O)ccn1C` [DEFERIPRONE], for which the Inhibition came out at 4.97%.

`CCC(COC(=O)c1cc(OC)c(OC)c(OC)c1)(c1ccccc1)N(C)C.O=C(O)/C=C\C(=O)O` (stereo not drawn): the Inhibition amounted to 3.77%.

Turning to `NC(=O)C[S+]([O-])C(c1ccccc1)c1ccccc1` (stereo not drawn) [MODAFINIL], the Inhibition was determined as 2.96%.

Turning to `CC(O)(CS(=O)(=O)c1ccc(F)cc1)C(=O)Nc1ccc(C#N)c(C(F)(F)F)c1` (stereo not drawn) [BICALUTAMIDE], the Inhibition was -0.48%.

As to `C[N+]1(C)CCN(c2ccccc2)CC1.[I-]` [DIMETHYLPHENYLPIPERAZINIUM IODIDE], the Inhibition was 2.58%.

For `CC(COc1ccccc1)N(CCCl)Cc1ccccc1.Cl` (stereo not drawn) [PHENOXYBENZAMINE HYDROCHLORIDE], the Inhibition amounted to 4.97%.

For `CN(C)CCC=C1c2ccccc2CCc2ccccc21.Cl` [AMITRIPTYLINE HYDROCHLORIDE], the Inhibition worked out at 3.15%.

On to `Cl.O.Oc1cc2c(cc1O)[C@H]1c3ccccc3CN[C@@H]1CC2`, for which the Inhibition stood at 1.34%.

With `CN1[C@@H](CC(=O)c2ccccc2)CCC[C@H]1C[C@H](O)c1ccccc1.Cl` [LOBELINE HYDROCHLORIDE], the Inhibition is 2.98%.
